Screening data from PubChem.
Cycloheximide cs – counter-screen hit for Shiga toxin inhibitors, cycloheximide. cell reporter, cycloheximide protein synthesis inhibition counterscreen. max response, %. 300,000 tested, 12% active. AID 2314; in the data active = max response mostly above about 13%, no sharp cut-off; inactive = mostly below about 14%; note: read at 38.3 µM for the half of the compounds with a filed dose; 0% is about no effect
NS1 inh – blocks influenza NS1 protein function; Potency, µM (doses to about 46.1 µM), without a hit: at the highest dose activity, positive = more growth; 270,000 tested, 0.4% active; calls by dose curve; note: potency is the fitted concentration of half-maximal effect; actives are rising curves; nearly all actives have a fitted effect of over 50% in size
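Recovery from NS1-induced slow growth read by OD600 in budding yeast switched to galactose assay medium (pH 6.0, -URA) at 1:100 dilution. Compound 23 nl per well; the matching strain lacking NS1 serves as control.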
SARS PLpro yeast – inhibitors of SARS-CoV papain-like protease in yeast. S. cerevisiae expressing SARS-CoV PLpro, growth rescue. Potency, µM (series often up to 32.9 µM), for the others: top-dose activity, positive = growth rescue, actives largely listed as activators. 330,000 tested, 0.19% active; calls by dose curve; note: potency is the fitted concentration of half-maximal effect; 0% is about no effect; nearly all actives have a fitted effect of over 55% in size
Pf growth 96h – inhibits malaria parasite growth, 96 h; P. falciparum luciferase reporter growth, 96 h; Potency, µM (titrated, usually from 28.7 µM), inactives show at the highest dose activity change, negative = inhibition, usual class: inhibitors; 320,000 tested, 6.9% active; AID 504834; note: potency is the fitted concentration of half-maximal effect; % is set by controls: 0 for no effect and ±100 for the full control effect
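Luminescence readout: decreased luciferase signal marks inhibited growth of reporter-expressing P. falciparum in infected red cells (2% hematocrit, 0.05% parasitemia final), exposed to compound two generations (96 h, 37 C, 5% CO2).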
Shiga inhibitor – blocks Shiga toxin action in Vero cells | Vero cells, Shiga toxin protein synthesis inhibition reporter | inhibition, % at 38.7 µM | 290,000 tested, 9.2% active; in the data active = inhibition mostly above about 28%, no sharp cut-off; inactive = mostly below about 43%; note: 0% is about no effect
Pf growth 48h – inhibits P. falciparum growth in the first generation, 48 h. P. falciparum luciferase growth in erythrocytes, 48 h. Potency, µM (highest dose often 28.7 µM), for the others: at the top dose activity change, negative = inhibition, most hits filed as inhibitors. 310,000 tested, 5.9% active; note: potency is the fitted concentration of half-maximal effect; % is set by controls: 0 for no effect and ±100 for the full control effect
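First compound was added to culture medium, then infected red cells at 0.1% parasitemia and 2% hematocrit (final). After incubation at 37 C under 5% CO2, luciferase detection reagent was dispensed and light output recorded.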
Numbers without * were called inactive; ? = inconclusive; . = no result shown. Only some compounds are listed: those with a hit (about 21% of all), similar ones and a draw of the others. Unless noted, calls come from the whole dose curve; as a rule, active = well fitted inhibition curve with a large enough effect; inconclusive = small, poorly fitted or top-dose-only effect, or another doubt; inactive = no such curve, though single readings can be large or run the other way.

SMILES	Cycloheximide cs	NS1 inh	SARS PLpro yeast	Pf growth 96h	Shiga inhibitor	Pf growth 48h
CC(C)c1ccc(C2C3=C(COC3=O)Nc3cc4c(cc32)OCO4)cc1 (stereo not drawn)	-2	0%	0%	?	-7	1%
CCCSc1nnc(Nc2ccccc2C)s1	62*	-14%	-4%	101%	63*	58%
CCN(c1ccccc1)S(=O)(=O)c1ccc(Cl)c(NC(=O)CN2C(=O)NC3(CCCC3)C2=O)c1	-1	-34%	1%	-23%	1	?
CC(=O)/C=C(\C)Nc1ccc(-c2cnc(-c3ccccc3)o2)cc1	83*	-74%	?	155%	130*	114%
Cc1nc2cc(-c3ccccc3)nn2c(C)c1CCC(=O)NCc1ccco1	39*	-5%	13%	?	68*	.
CCOc1ccc(S(=O)(=O)N2CCC(C(=O)NCCc3ccc(S(N)(=O)=O)cc3)CC2)cc1	0	1%	1%	?	-13	-7%
O=C(CCSc1ccc(Cl)cc1)NCc1ccccn1	13*	2%	-3%	19%	23	-9%
Cc1ccc(OCCCn2ccnc2)c(Br)c1	20*	-7%	.	-18%	33	?
O=C(NCCCCc1ccccc1)Nc1ccc(F)cc1F	21	-12%	17%	?	34	7%
Cn1c(N)c(C(=O)COC(=O)c2cc(C3CC3)nc3ccccc23)c(=O)n(C)c1=O	-4	-12%	17%	?	-9	?
CCOC(=O)c1c(CN(CC)CC)n(-c2ccccc2)c2ccc(O)cc12	-6	-1%	4%	?	-2	8.3µM*
O=C(N/N=C/c1cccc2ccccc12)c1n[nH]c2c1CCCC2	7	1%	1%	5%	23	-26%
Cc1ccc(C)c(N2CCN(C(=O)C3CCN(S(=O)(=O)c4c(C)noc4C)CC3)CC2)c1	-1	26%	-1%	?	1	?
CCCCN(C(=O)Cc1ccc(S(=O)(=O)N2CCOCC2)s1)c1ccccc1	.	.	1%	12µM*	.	?
CCN(CC(=O)NCc1ccc(F)cc1)C(=O)CN1CCN(c2cc(Cl)ccc2C)CC1	-2	-6%	0%	?	-8	?
O=C(NCc1cccnc1)Nc1cccc(C(F)(F)F)c1	-3	7%	9%	1.5µM*	13	-21%
CCOC(=O)CCNC(=O)N1CCCC(CNS(=O)(=O)c2cccs2)C1 (stereo not drawn)	7	-1%	1%	-12%	-8	18%
Cc1cc2c(cc1C)NC(c1nc3ccccc3[nH]1)C1=C(CC(C)(C)CC1=O)N2 (stereo not drawn)	3	-8%	5%	-2%	-4	5%
COc1cc(-c2nc3ccccn3c2/N=C/c2cc(OC)c(O)cc2Cl)ccc1O	30*	.	-9%	9%	22*	7%
O=C1CC(=C2c3ccccc3-c3ccccc32)C(=O)N1CCCCN1CCN(c2ccccc2)CC1	-1	?	-29%	6.6µM*	-10	4.1µM*
c1ccc(-c2cc(CSc3nc4ccccc4[nH]3)on2)cc1	14	3%	-18%	.	31	19%
CN(C)CCCN1c2ccccc2Sc2cnccc21	.	-8%	.	.	.	.
CC(C)=Cc1c(O)nc2ccccn2c1=O	6	0%	0%	?	12	-10%
CN(C)c1ccc(/C=C/C(=O)c2cc(Cl)ccc2O)cc1	12	-1%	-2%	18%	33	-7%
Cc1ccc(OCCN2CCOCC2)cc1C	17*	9%	-4%	?	40	11%
Cc1nn(-c2ccccc2)c(C)c1C(=O)OCC(=O)N1CCN(S(=O)(=O)c2ccccc2)CC1	-3	-37%	3%	-17%	29	-13%
CC1CCCC/C1=N\NC(=S)NCCc1ccccc1 (stereo not drawn)	44*	.	3%	-5%	98*	31%
O=S(=O)(c1ccc(NC(=S)NN=C2CCCCC2)cc1)N1CCOCC1	-1	25%	-4%	?	14	-15%
Cc1oc2nc(SCC(=O)NC3CCCCC3)nc(N)c2c1C	.	-1%	.	.	.	.
COc1ccccc1OC(=O)c1ccc2nsnc2c1	9.9*	-1%	-11%	0%	15	24%
